# Measurements as given in PubChem BioAssay AID1445 (SRMLSC, 2008).
# The campaign covered roughly 220,000 compounds. About 910 (0.41%) were called active. The sample as a whole holds a higher share of actives than the screen did. Results with a measured potency or affinity are listed apart. Unmarked numbers belong to inactive results.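 The calls were made as follows: active = primary inhibition above the hit cutoff, then over 50% inhibition at one or more dose response concentrations (cut at about 23% in these data, passing the limit was not always enough); inconclusive = conflicting primary data, or primary hits not chosen for dose response; inactive = low primary inhibition, or under 50% at every dose.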
# Target: Aminopeptidase N (Plasmodium falciparum (isolate 3D7)) (UniProt O96935)
# Sequence (O96935 whole entry, looked up): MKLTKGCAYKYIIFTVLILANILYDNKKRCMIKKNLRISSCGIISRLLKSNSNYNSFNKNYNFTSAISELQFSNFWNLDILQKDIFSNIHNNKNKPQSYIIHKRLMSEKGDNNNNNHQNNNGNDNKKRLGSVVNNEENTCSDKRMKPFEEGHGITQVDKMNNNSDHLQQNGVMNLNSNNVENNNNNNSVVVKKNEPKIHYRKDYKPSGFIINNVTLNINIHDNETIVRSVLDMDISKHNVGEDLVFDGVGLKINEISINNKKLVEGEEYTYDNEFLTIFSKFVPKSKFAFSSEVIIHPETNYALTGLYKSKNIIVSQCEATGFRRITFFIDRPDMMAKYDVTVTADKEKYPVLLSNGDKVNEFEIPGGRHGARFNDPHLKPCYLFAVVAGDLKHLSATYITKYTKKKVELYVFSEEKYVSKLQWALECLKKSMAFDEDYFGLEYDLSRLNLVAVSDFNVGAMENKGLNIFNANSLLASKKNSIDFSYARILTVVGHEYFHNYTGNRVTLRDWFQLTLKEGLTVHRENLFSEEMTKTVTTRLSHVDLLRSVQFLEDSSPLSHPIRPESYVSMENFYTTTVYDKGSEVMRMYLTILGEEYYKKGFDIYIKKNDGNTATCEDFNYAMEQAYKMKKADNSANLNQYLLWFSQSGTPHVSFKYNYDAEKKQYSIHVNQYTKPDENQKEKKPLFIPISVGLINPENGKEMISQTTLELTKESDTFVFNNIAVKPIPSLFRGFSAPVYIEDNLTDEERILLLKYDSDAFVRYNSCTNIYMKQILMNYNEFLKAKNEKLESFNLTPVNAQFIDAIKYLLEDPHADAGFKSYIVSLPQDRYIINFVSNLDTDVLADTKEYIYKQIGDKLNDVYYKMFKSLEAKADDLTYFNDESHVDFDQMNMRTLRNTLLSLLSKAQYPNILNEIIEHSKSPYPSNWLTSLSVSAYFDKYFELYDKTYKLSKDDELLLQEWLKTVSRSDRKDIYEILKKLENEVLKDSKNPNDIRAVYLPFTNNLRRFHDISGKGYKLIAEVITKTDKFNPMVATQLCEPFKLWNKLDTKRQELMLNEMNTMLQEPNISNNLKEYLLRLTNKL
# Assay: P. falciparum M1AAP inhibitors, biochemical, fluorogenic H-Leu-NHMec substrate, 1536-well (AID 1445);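 also: plate controls were DMSO full reaction for no effect and no enzyme background for full effect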
# Details: recombinant M1AAP, H-Leu-NHMec fluorogenic kinetic assay; at 30 µM, hits give high values unless noted
row,SMILES,inhibition
1,Clc1cccc(NC2=NCCC2)c1,0.77%
2,O=C1NCCCC1C(=O)N/N=C/c1cccc(Cl)c1 (stereo not given),-7.25%
3,Cc1occc1-c1nnc(SCC(=O)Nc2ccccc2)n1CCc1ccccc1,0.44%
4,Oc1ccccc1N=Nc1nc(-c2ccccc2)c(-c2ccccc2)[nH]1,-7.75%
5,CC(C(=O)NC1=NCCS1)N1C(=O)c2ccccc2C1=O (stereo not given),22.3%
6,CCCc1ccc(-c2ccc(F)c(N)c2)nc1,6.24%
7,C=CCn1c(=N)c(C(=O)NCCCOC)cc2c(=O)n3cc(C)ccc3nc21,4.34%
8,CC1(C)CC(=O)C(/C=N/n2c(C(F)(F)F)nc3ccccc3c2=O)=C(O)C1,27.5% (active)
9,COc1ccc(C2CC(c3c(-c4ccccc4)c4cc(Cl)ccc4[nH]c3=O)=NN2S(C)(=O)=O)cc1OC (stereo not given),13.3%
10,O=C1CC(c2ccco2)CC(O)=C1C=Nc1cc(Cl)ccc1Cl (stereo not given),4.23%
11,Cc1ccc(-c2nnn(CC(=O)N(Cc3ccco3)C(C(=O)NC3CCCC3)c3cccs3)n2)o1 (stereo not given),0.46%
12,Cn1nc(-c2ccc(Cl)cc2)cc1NC(=O)CCCC(=O)O,-1.87%
13,O=C(O)C(Oc1ccc2c3c(c(=O)oc2c1)CCC3)c1ccccc1 (stereo not given),24.2% (active)
14,CCOC(=O)c1ccc(NC(=S)NCCCN2CCOCC2)cc1,-1.32%
15,COc1ccc(C2c3c(-c4ccccc4)n[nH]c3C(=O)N2c2ccc(C(=O)O)cc2)cc1 (stereo not given),5.67%
16,CC1(C)CC(=O)C(C=NCCc2ccc(S(N)(=O)=O)cc2)=C(O)C1,12%
17,CC(=O)N1N=C(c2c(-c3ccccc3)c3cc(C)ccc3[nH]c2=O)CC1c1ccco1 (stereo not given),20%
18,CC(=O)N(c1ccc2oc(=O)sc2c1)S(=O)(=O)c1cccs1,21.6%
19,O=C(NCCc1nc2ccccc2[nH]1)/C(=C/c1ccco1)NC(=O)c1ccc(Br)cc1,3.21%
20,Cc1nn(-c2ccccc2)c(Cl)c1/C=C1\C(=O)N(C)C(=S)N1C,5.11%
21,Clc1cccc(-c2ccc(CNCCCN3CCOCC3)o2)c1,2.45%
22,Cc1ccc(C(=O)NC(=S)NCC2CCCO2)cc1Br (stereo not given),3.05%
23,Cc1cc([N+](=O)[O-])ccc1NC(=S)NC(=O)Cc1ccccc1,23.7% (active)

row,SMILES,inhibition
1,Cc1ccc(-c2cc(NC(=O)CSc3n[nH]c(N)n3)n(-c3ccccc3)n2)cc1,3.01%
2,Oc1c(Cl)cc(Cl)c2cccnc12,-7.26%
3,COc1ccc(NC(=O)C2C(=O)N(C)C3(C)CC2c2ccccc2O3)cc1 (stereo not given),9.89%
4,COc1cc(NC(=O)CN(C)Cc2cccc(F)c2)c(C)cc1[N+](=O)[O-],13.2%
5,Cc1cc2c(cc1C)NC(c1ccccn1)C1=C(CC(C)(C)CC1=O)N2 (stereo not given),23.3% (active)
6,COc1cc(C=O)ccc1OCC(=O)N1CCCC1,-0.53%
7,Cc1ccc(S(=O)(=O)Nc2nc(C)c(C(=O)NNS(=O)(=O)c3ccccc3)s2)cc1,3.2%
8,Cc1nn2c(-c3ccccn3)ccnc2c1Br,7.82%
9,CCOCCCNC(=O)CN(c1cc([N+](=O)[O-])ccc1OC)S(C)(=O)=O,2.57%
10,CC(=O)NS(=O)(=O)c1ccc(N=c2ssc3c2-c2cc(C)c(C)cc2NC3(C)C)cc1,13.3%
11,CCc1nnc(NS(=O)(=O)c2ccc(NC(=S)NC(=O)c3ccc(Br)cc3)cc2)s1,21.6%
12,Cc1ccc(C(=O)Cn2nnc3ccccc32)cc1C,5.82%
13,Cc1cc(Cl)ccc1OCCCC(N)=O,1.94%
14,CCC(=O)N1CCN(C(C)=O)C1c1ccccc1 (stereo not given),-1.61%
15,O=C(NC(NC(=S)Nc1ccc(Cl)c(Cl)c1)C(Cl)(Cl)Cl)c1ccco1 (stereo not given),9.33%
16,CCCCc1nc(NCc2ccccc2)c(C#N)c2c1COC(C)(C)C2,-3.84%
17,CCN(CC)CCCNC(=O)C(C)n1c2ccccc2c2nc(=O)cc(C)n21 (stereo not given),3.31%
18,O=C(COC(=O)c1cccs1)NC1CCCCC1,4.47%
19,Cc1ccc(S(=O)(=O)CCc2nnc(NC(=O)c3cccs3)s2)cc1,-1.23%
20,Cc1ccc(N2C(=O)c3ccc(C(=O)O)cc3C2=O)c(C)c1,-3.18%
21,O=C1CCCc2c1nc(-c1ccc(F)cc1)n2O,0.92%
22,Cc1ccc(CCNS(=O)(=O)c2cnc[nH]2)cc1,1.38%
23,CCCCCOC(=O)C1C2C=CC3(CN(c4ccccc4C)C(=O)C13)O2 (stereo not given),5.27%

row,SMILES,inhibition
1,O=C(NC1CCCCC1)c1ccc(CNc2ccccc2)o1,3.72%
2,CC1(C)CC(=O)c2c(oc3ccc(NS(=O)(=O)c4cccc5cccnc45)cc23)C1,3.99%
3,COc1cccc(/C=N/NC(=O)CN2CC(c3ccccc3)CC2=O)c1OC (stereo not given),0.13%
4,CN(C(=O)COC(=O)/C=C/c1cn(-c2ccccc2)nc1-c1ccc2c(c1)OCCO2)C1CCS(=O)(=O)C1 (stereo not given),9.43%
5,O=C(Cc1csc(-c2ccccc2)n1)NCc1ccccc1F,2.51%
6,CSC(=NC#N)N1CCN(c2ccc([N+](=O)[O-])cc2)CC1,8.93%
7,COc1ccc(/C=N/N=C2/NC(=O)C(CC(=O)NC(C)C)S2)cc1 (stereo not given),10.2%
8,CC1C(=O)CC(c2ccccc2)N(C)C1c1ccccc1 (stereo not given),-1.3%
9,CCOC(=O)N1CCN(c2cc(=O)n(-c3ccccc3Cl)c(=O)[nH]2)CC1,-0.91%
10,COc1ccc(C(=O)Nc2cccc(OC)c2)cc1,1.64%
11,Cc1ccc(S(=O)(=O)NC2=NCCC2)cc1,-0.29%
12,O=C(c1ccc(C(F)(F)F)cc1)C1CCCN(C(=O)CN2C(=O)CSC2=O)C1 (stereo not given),-2.21%
13,COc1cc(CCC(=O)OCC(=O)Nc2ccccc2C(C)C)cc(OC)c1OC,-3.32%
14,Nn1c(SCC(=O)NC2CCCCC2)nnc1-c1ccccc1,3.83%
15,CC(=O)Nc1nc2n(n1)C(c1ccccc1)C=C(c1ccccc1)N2 (stereo not given),21.9%
16,CCCCn1c(SCC(=O)Nc2nccs2)nc2ccccc2c1=O,1.43%
17,O=c1nc(N2CCCC2)nc(Nc2ccccc2)[nH]1,9.86%
18,Cc1ccc(C)c(NC2=NS(=O)(=O)c3ccccc32)c1,3.34%
19,CCOc1ccc(C2c3c(oc4ccccc4c3=O)C(=O)N2CCCN2CCOCC2)cc1 (stereo not given),2.52%
20,CC(NC(=O)CN(C1CCCCC1)S(C)(=O)=O)c1ccccc1 (stereo not given),2.9%
21,Cc1cc(C)c2c3c(sc2n1)C1(CCSCC1)C(C#N)=C(N)O3,9.27%
22,CCOC(=O)CSc1nnc(Cc2ccccc2)n1CC1CCCO1 (stereo not given),4.73%
23,C=CCN1C(=O)N/C(=C/c2ccccc2OCC(=O)Nc2ccc(F)cc2)C1=O,6.37%

row,SMILES,inhibition
1,O=C(NCCCn1ccnc1)/C(=C\c1cccs1)NC(=O)c1ccco1,2.24%
2,Cc1[nH]n(-c2ccccc2)c(=O)c1-c1ccc(Cl)cc1,17.9%
3,O=C(NCc1cccs1)C1CCCN(S(=O)(=O)c2ccc(Br)s2)C1 (stereo not given),18.8%
4,Cn1c(C(=O)NC2CCCCC2)cc2c(=O)n(C)c3ccccc3c21,-0.49%
5,OC1=C(O)c2nc3ccccc3nc21,-5.83%
6,O=C(NCc1cccs1)C1CCC(CNS(=O)(=O)c2ccc(Br)s2)CC1 (stereo not given),-4.74%
7,COc1ccc(/C=C\C(=O)NCC(=O)N/N=C/c2ccc(O)cc2O)cc1,33.7%
8,CN1C(=O)/C(=N\OC(=O)c2cccc3ccccc23)c2ccccc21,5.56%
9,CCOC(=O)C1=C(O)C(=O)N(c2ccc(S(N)(=O)=O)cc2)C1c1ccc(Br)cc1 (stereo not given),0.8%
10,C=CCn1c(CNc2ccc(C)cc2)nnc1SCC(=O)N/N=C/c1ccc(O)cc1O,37% (active)
11,CSc1nc(N(C)CCO)c2sc3nc(-c4ccco4)c4c(c3c2n1)CCC4,11.4%
12,O=C(Cc1ccc(S(=O)(=O)N2CCOCC2)s1)NCC1CCCCC1,3.48%
13,O=C(Nn1c(C2CC2)nc2ccccc2c1=O)c1ccco1,81.6% (active)
14,Cc1cc(NS(=O)(=O)c2ccc(NC(=O)CSc3nc4sc(C(=O)O)c(C)c4c(=O)[nH]3)cc2)no1,16.3%
15,O=C(NCC(c1cccs1)N1CCOCC1)c1ccc(Cl)s1 (stereo not given),7.44%
16,CCOc1ccc(-n2c(=O)[nH]cc(C(=O)N3CCc4ccccc43)c2=O)cc1,1.21%
17,COc1ccc(S(=O)(=O)N(NC2=NS(=O)(=O)c3ccccc32)C(=O)C(C)C)cc1,9.06%
18,CC(C(=O)O)N1C(=O)/C(=C/C=C/c2ccco2)SC1=S (stereo not given),10.5%
19,Cc1ccsc1C1NC(=O)c2c(sc3c2CCCC3)N1 (stereo not given),-10.2%
20,C[C@H](NC(=O)c1nc[nH]c1C(=O)N[C@@H](Cc1ccccc1)C(=O)OC(C)(C)C)c1ccccc1,-12.4%
21,O=C(O)COc1ccccc1/C=N/NC(=O)CSc1nnc(SCc2cccc3ccccc23)s1,11.9%
